This note sets out measurements from PubChem BioAssay (NCATS).

Inconclusive results are not listed. The source made the active and inactive calls. Unless noted, calls follow the shape of the dose curve; as a rule, active = well fitted curve in the direction sought with a large enough effect; inconclusive = small, poorly fitted or top-dose-only effect, or another doubt; inactive = no such curve, though single readings can be large; an effect the other way counts as inactive or inconclusive.

Assay [1] is described as follows: UWB1.289 Cancer Cell Toxicity qHTS against the NCATS CANVASS Library (AID 1347347). Also: potency is read from the fitted curve at half-maximal effect; nearly all actives have a fitted effect of over 60% in size. The essentials: (§1)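 Per well, 1000 cells; exposure 72 h with compound at 11 final concentrations; readout CellTiter-Glo luminescence.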
(qHTS replaces the single test concentration by a dilution series.)

The nature of assay [2]: OV-SAHO Cancer Cell Toxicity qHTS against the NCATS CANVASS Library (AID 1347348). Also: potency is read from the fitted curve at half-maximal effect; nearly all actives have a fitted effect of over 55% in size. A digest of the protocol: as §1
Assay [3] is described as follows: qHTS for activators of dead-cell proteases activity screened against the NCATS CANVASS Library (AID 1347392).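 Also: luminescence from protease leaking out of membrane-damaged cells cleaving impermeant substrate; 0% is about no effect; rising signal means more cytotoxicity.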 A digest of the protocol: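 HepG2 cells (2000/well) attached 18 h at 37C, then exposed 5 h to compounds (11-point qHTS). Dead-cell protease activity read as luminescence from cell-impermeant AAF-aminoluciferin substrate after 15 min at room temperature.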

A short description of assay [4]: HEK293 24hr Apoptosis Induction qHTS against the NCATS CANVASS Library (AID 1347359). Also: 0% is about no effect. A digest of the protocol:
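HEK293 cells (500/well, DMEM + 10% FBS) were exposed to compounds in an 11-point series for 24 hours at 37 degrees C, then caspase-3/7 activity was read by Caspase-Glo DEVD luciferase luminescence after 15 min.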

The nature of assay [5]: KB-3-1 Cancer Cell Toxicity qHTS against the NCATS CANVASS Library (AID 1347366). Also: potency is read from the fitted curve at half-maximal effect; nearly all actives have a fitted effect of over 75% in size. The essentials:
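Cytotoxicity toward KB-3-1 cells (500/well, DMEM + 10% FBS) was scored by CellTiter-Glo luminescence following 72 hr exposure at 37C, with bortezomib titrated as control.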

The nature of assay [6]: qHTS for Antimalaria activity screened against the NCATS CANVASS Library (AID 1347380). Also: potency is read from the fitted curve at half-maximal effect; nearly all actives have a fitted effect of over 40% in size. A digest of the protocol: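 Growth inhibition of asexual erythrocytic P. falciparum Dd2 was quantified by SYBR Green DNA staining. Cultures grew 72 h with compound (11-point series) in hypoxic gas at 37C; lysis and staining lasted 18 h.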
Assay [7] can be described thus: qHTS assay for small molecule disruptors of mitochondrial membrane potential screened against the NCATS CANVASS Library (AID 1347389). Also: % is scaled to controls: 0 for no effect and ±100 for the full control effect; nearly all actives have a fitted effect of over 60% in size. The essentials: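 Compounds tested in 11-point qHTS series on HepG2 cells for 1 hr; membrane-potential dye added for 30 min at 37C. Lower red-to-green ratio indicates loss of potential.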
Assay [8] addresses Cytochrome P450 2C9 (Homo sapiens) (UniProt P11712). The assay is described as follows: Cytochrome P450 family 2 subfamily C member 9 (CYP2C9) small molecule antagonists: luciferase biochemical (cell-free) qHTS assay (AID 1645842; active = well fitted curve in the direction sought with a large enough effect in the repeat runs; an effect the other way counts as inactive or inconclusive; also: nearly all actives have a fitted effect of over 55% in size; also: potency is read from the fitted curve at half-maximal effect; as to activity change, negative = inhibition: % is scaled to controls: 0 for no effect and ±100 for the full control effect). A digest of the protocol: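 Luminescence, after 20 min with luciferin detection reagent, reflected CYP2C9 turnover during a 1 h NADPH-driven reaction at 37C. Enzyme-substrate mix contained 0.4% bovine serum albumin and was preincubated with compound 10 min at room temperature.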

Assay [9] has as its target Cytochrome P450 2D6 (Homo sapiens) (UniProt P10635). Briefly: Cytochrome P450 family 2 subfamily D member 6 (CYP2D6) small molecule antagonists: luciferase biochemical (cell-free) qHTS assay (AID 1645840; active = well fitted curve in the direction sought with a large enough effect in the repeat runs; an effect the other way counts as inactive or inconclusive; also: nearly all actives have a fitted effect of over 55% in size; also: potency is read from the fitted curve at half-maximal effect; as to activity change, negative = inhibition: % is scaled to controls: 0 for no effect and ±100 for the full control effect). The essentials:
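P450-Glo luminescent screen: recombinant CYP2D6 enzyme–proluciferin substrate mix preincubated with compound 10 min at room temperature, then NADPH regeneration added for 1 h at room temperature. Detection reagent added for 20 min; luciferin light read as relative luminescence units.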

Assay [10] in a line: qHTS Assay for Lipid Storage Modulators (AID 1519; calls by dose curve; as to activity change, negative = inhibition: % is scaled to controls: 0 for no effect and ±100 for the full control effect). To be noted: Drosophila S3 cells, BODIPY lipid droplet/cell ratio, laser cytometry, cells loaded with oleic acid; for activity change, negative = inhibition: at 57.5 µM (top of the series). A digest of the protocol: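 Cells seeded at 5,000 per well were treated with compounds over a concentration series and loaded with oleic acid (400 uM, as added). Lipid droplet fluorescence (488 nm excitation, 500-530 nm channel) was read by laser-scanning cytometry and normalized to 20 uM Triacsin C.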

Assay [11] addresses Calcium and integrin-binding protein 1 (Homo sapiens) (UniProt Q99828). Briefly: Primary qHTS for Identification of Calcium Integrin Binding Protein 1 (CIB1) Competitor (AID 1508620).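 Also: GST tagged CIB1 binding a fluorescein labelled alphaIIb integrin peptide tracer; top concentration of the series differs between compounds; % is scaled to controls: 0 for no effect and ±100 for the full control effect.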 A digest of the protocol: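 Fluorescence polarization competition: CIB1-GST (1 uM final) preincubated with compound 15 min at room temperature, then FITC-labeled alphaIIb peptide (100 nM final) added for another 15 min. Polarization read at Ex 480/Em 540.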

Assay [12] can be described thus: NCATS anti-infectives library activity on HEK293 viability as a counter-qHTS vs the C. elegans viability qHTS (AID 1745854).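 Also: HEK293 cells exposed to compounds for 24 hr before the viability read.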 Also: potency is read from the fitted curve at half-maximal effect. The essentials:
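Cytotoxicity in human HEK293 cells is measured by ATP-dependent CellTiter-Glo luminescence following a 24 hr incubation with titrated library compounds at 37C. Top final concentration is 41.7 uM.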

Assay [13] can be described thus: NCATS anti-infectives library activity on the primary C. elegans qHTS viability assay (AID 1745855; calls by dose curve; also: potency is read from the fitted curve at half-maximal effect). A digest of the protocol:
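Viability is taken from GFP fluorescence of PE254-GFP-FLuc C. elegans imaged by laser cytometry over 7 days. Ten L1 worms per well grow at 21 °C on TOP10 E. coli capsules with titrated compound; levamisole marks toxicity.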

A short description of assay [14]: qHTS profiling for inhibitors of Plasmodium falciparum proliferation (AID 504749). Also: potency is read from the fitted curve at half-maximal effect.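 As to activity, negative = inhibition: 0% = DMSO vehicle and full inhibition = artemisinin control.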 As to all read-outs here: nearly all actives have a fitted effect of over 60% in size. To be noted: P. falciparum in erythrocytes, SYBR Green DNA, 72 h; for activity, negative = inhibition: at 28.7 µM (top of the series). The essentials: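 P. falciparum-infected erythrocytes (0.3% parasitemia, 2.5% hematocrit final) were exposed to compounds for 72 h at 37 C in 5% CO2, then lysed with SYBR Green buffer overnight at room temperature; parasite DNA fluorescence was normalized to artemisinin and DMSO controls.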

Setting [15] is: measured here: cell count channel max response.
Setting [16] is: measured here: lipid channel max response.

Chain of Cytochrome P450 2D6 (Homo sapiens) (P10635 whole entry, looked up): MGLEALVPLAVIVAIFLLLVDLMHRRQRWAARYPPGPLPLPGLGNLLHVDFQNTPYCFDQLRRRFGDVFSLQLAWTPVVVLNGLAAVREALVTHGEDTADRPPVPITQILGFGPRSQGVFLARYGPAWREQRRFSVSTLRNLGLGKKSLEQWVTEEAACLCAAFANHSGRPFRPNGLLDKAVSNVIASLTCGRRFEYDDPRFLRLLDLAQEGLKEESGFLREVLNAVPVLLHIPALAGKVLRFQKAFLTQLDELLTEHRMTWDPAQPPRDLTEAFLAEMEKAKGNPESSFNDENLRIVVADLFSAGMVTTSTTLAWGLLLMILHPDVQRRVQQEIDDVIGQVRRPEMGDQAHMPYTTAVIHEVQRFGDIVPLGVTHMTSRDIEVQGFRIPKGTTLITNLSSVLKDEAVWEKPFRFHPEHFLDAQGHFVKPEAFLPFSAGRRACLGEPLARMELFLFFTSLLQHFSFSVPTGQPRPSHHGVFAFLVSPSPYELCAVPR
Chain of Calcium and integrin-binding protein 1 (Homo sapiens) (Q99828 whole entry, looked up): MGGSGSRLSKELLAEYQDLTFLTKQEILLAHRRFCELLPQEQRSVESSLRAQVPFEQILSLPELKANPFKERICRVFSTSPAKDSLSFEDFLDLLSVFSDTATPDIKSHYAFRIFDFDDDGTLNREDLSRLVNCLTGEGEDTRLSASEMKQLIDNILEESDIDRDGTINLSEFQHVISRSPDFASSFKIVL
Chain of Cytochrome P450 2C9 (Homo sapiens) (P11712 whole entry, looked up): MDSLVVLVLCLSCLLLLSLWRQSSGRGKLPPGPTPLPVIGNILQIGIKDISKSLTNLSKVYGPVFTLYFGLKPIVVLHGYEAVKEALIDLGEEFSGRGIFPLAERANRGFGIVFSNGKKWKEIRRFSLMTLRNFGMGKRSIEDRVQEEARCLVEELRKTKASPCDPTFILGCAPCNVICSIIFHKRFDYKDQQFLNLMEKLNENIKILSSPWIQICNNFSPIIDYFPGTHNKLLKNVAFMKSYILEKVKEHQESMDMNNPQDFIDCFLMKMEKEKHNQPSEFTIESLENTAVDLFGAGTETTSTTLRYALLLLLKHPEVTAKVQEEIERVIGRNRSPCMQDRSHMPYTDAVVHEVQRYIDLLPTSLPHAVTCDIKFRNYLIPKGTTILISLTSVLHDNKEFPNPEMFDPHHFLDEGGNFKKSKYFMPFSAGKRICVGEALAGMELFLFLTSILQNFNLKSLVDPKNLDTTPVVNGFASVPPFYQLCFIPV

With `C=C1C[C@H]2O[C@@H]3[C@@H]4[C@H](CC[C@@](C)(O)[C@@H]42)[C@H](C)COC3(C)[C@@H](OC(=O)CCCCCCC)CC1=O` (stereo partly specified), the Potency in assay [1] and in [2] was 18.8 µM (active) throughout. The Potency entry in [3] is “inactive”.

On to `O[C@H]1C=C2[C@H]3CN(Cc4cc5c(cc43)OCO5)[C@H]2C[C@@H]1O`, for which the Potency entry in [4], in [7] and in assay [3] was “inactive” in each case. The Potency in [5] is 13.2 µM (active); in assay [6], 5.29 µM (active).

In the case of `NS(=O)(=O)c1ccc(Cc2c(-c3cccc(-c4ccccc4)c3)nn(-c3nc(C(=O)O)cs3)c2CC2CC2)cc1`, in [8], the Potency was 21.3 µM (active).

Turning to `C[C@H](CCC(=O)O)[C@H]1CC[C@H]2[C@@H]3[C@@H](O)C[C@@H]4C[C@H](O)CC[C@]4(C)[C@H]3CC[C@]12C`, in assay [9], the Potency entry was “inactive”.

Consider `C[C@H]1CC2[C@@H]3CCC4=CC(=O)C=C[C@]4(C)[C@@]3(F)[C@@H](O)C[C@]2(C)[C@@]1(O)C(=O)CO` (stereo partly specified), for which, in [10], the activity change, negative = inhibition is -0.272% (inactive). For the same molecule, the max response is -0.0442% in assay [10] (setting [15]) and 0.965% in assay [10] (setting [16]).

As to `Clc1cccc(-c2ccc(-c3nnc(CCCc4ccc5cccnc5n4)o3)cc2)c1`, in assay [11], the Potency entry is “inactive”.

Take `Cc1cccc(/C=N/Nc2cc(N3CCOCC3)nc(OCCc3ccccn3)n2)c1`: the Potency in [9] was 10.7 µM (active); in assay [8], 7.56 µM (active). Besides, the Potency entry in assay [12] was “inactive”.

In the case of `C=CC(=O)N1CC/C(=C\c2ccc(F)c([N+](=O)[O-])c2)C(=O)/C(=C/c2ccc(F)c([N+](=O)[O-])c2)C1`, the Potency in assay [12] is 1.78 µM (active).

Regarding `CCC[C@H](NC(=O)/C(C#N)=C/c1cccc(Br)n1)c1ccccc1`, the Potency in assay [13] is 4.09 µM (active).

Regarding `CN(Cc1ccccc1)C(=O)c1ccc(S(=O)(=O)Nc2ccccc2)cc1`, the Potency entry in assay [11] is “inactive”.

For `Cc1ccc(-n2c(C)cc(-c3nnc4n3CCCCC4)c2C)cc1`, the Potency entry in [11] is “inactive”.

Consider `Cc1c(CN2CCN(C(=O)[C@H](C)O)CC2)sc2c(N3CCOCC3)nc(-c3cnc(N)nc3)nc12`, for which the Potency entry in assay [9] and in assay [8] was “inactive” throughout.

Take `O=C(CCCc1ccc2cccnc2n1)NCc1cc(-c2ccc(F)c(C(F)(F)F)c2)no1`: the Potency entry in assay [11] is “inactive”.

As for `O=C(O)c1ccc(O)c2ncccc12`, the Potency result in [11] was “inactive”.

Regarding `C[C@@]12C(=O)OC(=O)[C@]1(C)[C@H]1CC[C@@H]2O1`, the Potency in [14] (parasite line A) is 3.98 µM (active); in assay [14] (parasite line B) it was 3.16 µM (active).

As for `COc1ccc(-n2cnc3cc(C(=O)N4CCCCC4)ccc32)cc1`, the Potency result in [11] is “inactive”.

For the molecule `C[C@@H]1CC(=O)Nc2cccc(-c3cnn(C(C)(C)C)c3)c2N1`, the Potency entry in assay [11] is “inactive”.

As to `C=C1CCC2[C@](C)(CO)C(O)CC[C@]2(C)C1C/C=C1/C(=O)OCC1O` (stereo partly specified), in assay [10], the activity change, negative = inhibition was 2.99% (inactive). Moreover, the max response in [10] (setting [15]) was found to be 11%; in [10] (setting [16]) it was 17.4%. Moreover, the activity, negative = inhibition is -24.6% (inactive) in assay [14] (parasite line A) and -25.9% (inactive) in assay [14] (parasite line B).

In the case of `O=C(/C=C\n1cnc(-c2cc(C(F)(F)F)cc(C(F)(F)F)c2)n1)NNc1cnccn1`, in assay [11], the Potency entry is “inactive”. For the same molecule, the Potency in assay [13] is 25.8 µM (active).

For `O=C(/C=C/c1cccnc1)NCCCCC1CCN(C(=O)c2ccccc2)CC1`, the Potency in assay [9] was 16.9 µM (active); in assay [8] it was 13.5 µM (active).

As to `Cc1c(-c2ccc(-c3ccccc3F)cc2)nc2ccc(F)cc2c1C(=O)O`, the Potency entry in assay [12] was “inactive”.

Take `COc1ccnc2[nH]cc(C(=O)C(=O)N3CCN(C(=O)c4ccccc4)C[C@H]3C)c12`: the Potency result in assay [12] and in assay [13] was “inactive” each time.

For the molecule `CC(C)=CCC[C@](C)(O[C@@H]1O[C@H](CO[C@@H]2O[C@H](CO)[C@@H](O)[C@H](O)[C@H]2O)[C@@H](O)[C@H](O)[C@H]1O)[C@H]1CC[C@]2(C)[C@@H]1[C@H](O)C[C@@H]1[C@@]3(C)CC[C@H](O[C@@H]4O[C@H](CO)[C@@H](O)[C@H](O)[C@H]4O[C@@H]4O[C@H](CO)[C@@H](O)[C@H](O)[C@H]4O)C(C)(C)[C@@H]3CC[C@]12C`, in assay [12], the Potency entry was “inactive”.

For `CC#Cc1cncc(-c2ccc3c(c2)[C@@]2(N=C(C)C(N)=N2)C2(CCC(OC)CC2)C3)c1` (stereo partly specified), in [12], the Potency result was “inactive”.

With `COC[C@@H](c1ccc(C(F)(F)F)cc1)N1CCN(C2(C)CCN(C(=O)c3c(C)ncnc3C)CC2)C[C@@H]1C`, the Potency entry in assay [12] is “inactive”.

For the molecule `COC(=O)C1=C(C)NC(c2ncc(F)cc2F)=N[C@H]1c1ccc(F)cc1Cl`, the Potency result in assay [12] was “inactive”.

Regarding `CC(=O)O/N=C1\C(=O)N(Cc2cc(Cl)ccc2Cl)c2ccc(Cl)cc21`, the Potency entry in [12] was “inactive”.

Take `Cc1c(-c2cnccn2)ssc1=S`: the Potency entry in [12] and in [13] was “inactive” each time.

For the molecule `Cn1cc(/C=C/C(=O)c2cccc(F)c2)cc1/C=C/C(=O)NO`, in [12], the Potency entry is “inactive”.

With `CN1C(N)=N[C@](C)(c2cc(NC(=O)c3ccc(F)cn3)ccc2F)CS1(=O)=O`, in assay [12], the Potency result was “inactive”.

Take `c1ccc(CNCc2ccc(CN3CCCNCCNCCCNCC3)cc2)nc1`: in assay [12], the Potency entry was “inactive”.

For the molecule `NC1=N[C@@]2(c3cc(NC(=O)c4ccc(F)cn4)ccc3F)COC[C@H]2CS1`, the Potency entry in [12] was “inactive”.

As to `CC(/C=C1\SC(=S)N(CC(=O)O)C1=O)=C\c1ccccc1`, the activity, negative = inhibition in assay [14] (parasite line A) is -3.63% (inactive).

Turning to `CC(=O)N1c2ccc(-c3ccc(C(=O)O)cc3)cc2[C@H](Nc2ccc(Cl)cc2)C[C@@H]1C`, the Potency entry in [12] was “inactive”. The Potency in [13] is 23 µM (active).

Take `C[C@]12CCC3[C@@H](CC[C@H]4NC(=O)C=C[C@]34C)[C@@H]1CC[C@@H]2C(=O)Nc1cc(C(F)(F)F)ccc1C(F)(F)F` (stereo partly specified): the Potency entry in assay [12] is “inactive”.
